These results are taken from ChEMBL document CHEMBL3988442, “University of Dundee, Small-Polar-MMV Screening Library” (2021).

Structures are written as SMILES. Values joined by “and” are separate entries in the source; they are usually repeats but may differ in a detail not shown here. Equal entries are not always repeated. For part of these data: Potency and affinity values are given separately.

What all share (set-up): scale not given: direction of the effect not stated beside the values
The target in assay [1] is Protein translocase subunit SecA (Escherichia coli (strain K12)) (UniProt P10408). The assay can be described thus: Assay to Identify E. coli SecA ATPase Inhibitors. The class given is functional. The note with it: 30 µM.
Sequence of Protein translocase subunit SecA (Escherichia coli (strain K12)) (P10408 whole entry): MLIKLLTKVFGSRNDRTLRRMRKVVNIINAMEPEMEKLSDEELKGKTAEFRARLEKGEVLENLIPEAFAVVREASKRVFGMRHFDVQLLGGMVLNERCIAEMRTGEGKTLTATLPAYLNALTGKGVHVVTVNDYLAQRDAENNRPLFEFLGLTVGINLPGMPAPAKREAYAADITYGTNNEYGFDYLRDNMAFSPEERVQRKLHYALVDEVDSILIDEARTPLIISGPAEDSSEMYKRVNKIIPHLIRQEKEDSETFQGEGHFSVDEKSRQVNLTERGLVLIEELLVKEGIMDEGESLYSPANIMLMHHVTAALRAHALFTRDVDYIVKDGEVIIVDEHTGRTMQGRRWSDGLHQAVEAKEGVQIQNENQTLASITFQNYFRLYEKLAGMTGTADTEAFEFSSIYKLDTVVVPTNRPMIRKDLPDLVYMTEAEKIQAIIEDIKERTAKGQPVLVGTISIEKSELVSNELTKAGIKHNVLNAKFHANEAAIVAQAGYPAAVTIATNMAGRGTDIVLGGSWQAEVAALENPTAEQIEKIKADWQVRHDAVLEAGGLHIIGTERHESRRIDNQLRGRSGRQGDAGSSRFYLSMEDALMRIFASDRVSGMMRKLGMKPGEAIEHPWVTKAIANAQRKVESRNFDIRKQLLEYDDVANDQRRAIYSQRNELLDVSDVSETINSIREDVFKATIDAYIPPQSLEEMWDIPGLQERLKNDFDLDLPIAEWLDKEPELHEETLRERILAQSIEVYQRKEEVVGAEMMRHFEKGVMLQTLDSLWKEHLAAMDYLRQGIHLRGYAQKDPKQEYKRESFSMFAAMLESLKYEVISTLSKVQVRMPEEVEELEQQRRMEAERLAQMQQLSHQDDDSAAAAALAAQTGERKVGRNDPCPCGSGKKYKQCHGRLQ
The target of assay [2] is T1, Ubiquitin-activating enzyme e1, putative (Leishmania donovani (strain BPK282A1)) (UniProt E9BSI1).
T1 sequence (whole entry): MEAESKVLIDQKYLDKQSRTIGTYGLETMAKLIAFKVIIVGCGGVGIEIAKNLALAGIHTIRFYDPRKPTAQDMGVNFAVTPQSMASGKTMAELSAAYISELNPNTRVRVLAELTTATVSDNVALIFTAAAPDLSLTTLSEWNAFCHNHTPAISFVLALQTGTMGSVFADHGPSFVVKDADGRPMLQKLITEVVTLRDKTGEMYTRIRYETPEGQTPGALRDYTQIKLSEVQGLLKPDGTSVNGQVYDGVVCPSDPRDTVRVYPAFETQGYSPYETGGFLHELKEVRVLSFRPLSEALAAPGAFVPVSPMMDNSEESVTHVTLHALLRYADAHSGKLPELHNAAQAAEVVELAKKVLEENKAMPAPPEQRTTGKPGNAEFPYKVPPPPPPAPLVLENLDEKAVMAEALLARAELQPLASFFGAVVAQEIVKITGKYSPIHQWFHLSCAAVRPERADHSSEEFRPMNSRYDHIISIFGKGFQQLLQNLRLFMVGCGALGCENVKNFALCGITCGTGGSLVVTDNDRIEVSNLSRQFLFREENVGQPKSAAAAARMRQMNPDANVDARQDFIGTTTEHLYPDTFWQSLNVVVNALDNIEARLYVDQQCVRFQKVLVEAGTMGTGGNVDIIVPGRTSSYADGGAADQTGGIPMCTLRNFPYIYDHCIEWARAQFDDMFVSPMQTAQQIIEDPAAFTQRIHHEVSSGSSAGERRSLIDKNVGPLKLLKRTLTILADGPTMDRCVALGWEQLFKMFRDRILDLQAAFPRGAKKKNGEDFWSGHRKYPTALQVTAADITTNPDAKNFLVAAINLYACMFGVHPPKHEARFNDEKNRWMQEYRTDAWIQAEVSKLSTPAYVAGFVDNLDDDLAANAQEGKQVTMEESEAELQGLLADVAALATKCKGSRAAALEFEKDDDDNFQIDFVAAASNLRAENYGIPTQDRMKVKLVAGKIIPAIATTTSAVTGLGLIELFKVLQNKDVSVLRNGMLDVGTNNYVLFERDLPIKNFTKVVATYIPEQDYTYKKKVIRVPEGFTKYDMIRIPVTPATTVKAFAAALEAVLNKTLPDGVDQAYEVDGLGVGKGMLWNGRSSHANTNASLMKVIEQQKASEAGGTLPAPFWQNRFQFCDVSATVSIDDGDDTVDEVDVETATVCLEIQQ
The assay can be described thus: Leishmania donovani Ubiquitin Activating Enzyme (LdE1). Type of assay: functional. Particulars: 30 µM.

For assay [3], the target named is AMP-activated protein kinase, AMPK (Homo sapiens) (UniProt P54646+O43741+P54619+Q9UGJ0+Q9Y478+Q13131+Q9UGI9). Description: AMP-dependent Kinase enzyme assay. An in vitro enzyme assay that detects ADP turnover that is directly proportional to AMPK activity. This uses naive AMPK that is activated during the assay with MK-8722. The class given is functional. Particulars: 30 µM.

The target of assay [4] is Sialic acid-binding Ig-like lectin 9 (Homo sapiens) (UniProt Q9Y336). Description: Hs-Siglec9 ALPHAscreen SOP 20170721. Particulars: 10 µM.
Sequence of Sialic acid-binding Ig-like lectin 9 (Homo sapiens) (Q9Y336 whole entry): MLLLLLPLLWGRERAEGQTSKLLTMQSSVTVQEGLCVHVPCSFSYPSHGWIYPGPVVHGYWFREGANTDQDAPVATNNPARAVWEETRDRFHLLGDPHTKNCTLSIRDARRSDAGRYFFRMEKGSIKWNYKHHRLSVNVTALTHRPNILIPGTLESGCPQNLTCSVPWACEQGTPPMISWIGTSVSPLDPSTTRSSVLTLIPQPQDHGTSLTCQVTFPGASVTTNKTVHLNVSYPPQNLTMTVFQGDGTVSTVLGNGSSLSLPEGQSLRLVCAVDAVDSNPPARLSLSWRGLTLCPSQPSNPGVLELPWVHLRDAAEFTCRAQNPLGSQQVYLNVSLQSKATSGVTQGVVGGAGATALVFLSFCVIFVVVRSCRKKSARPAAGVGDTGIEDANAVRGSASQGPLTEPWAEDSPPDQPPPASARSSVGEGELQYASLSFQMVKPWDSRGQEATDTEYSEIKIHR
Assay [5] deals with Trypanosoma cruzi. Description: Trypanosoma cruzi phosphomannomutase and mannose-1-phosphate guanylyltransferase assay. The class given is functional. The note with it: 10 µM.
Assay [6] concerns the target T2, Arginase-2, mitochondrial (Homo sapiens) (UniProt P78540).
T2 sequence (whole entry): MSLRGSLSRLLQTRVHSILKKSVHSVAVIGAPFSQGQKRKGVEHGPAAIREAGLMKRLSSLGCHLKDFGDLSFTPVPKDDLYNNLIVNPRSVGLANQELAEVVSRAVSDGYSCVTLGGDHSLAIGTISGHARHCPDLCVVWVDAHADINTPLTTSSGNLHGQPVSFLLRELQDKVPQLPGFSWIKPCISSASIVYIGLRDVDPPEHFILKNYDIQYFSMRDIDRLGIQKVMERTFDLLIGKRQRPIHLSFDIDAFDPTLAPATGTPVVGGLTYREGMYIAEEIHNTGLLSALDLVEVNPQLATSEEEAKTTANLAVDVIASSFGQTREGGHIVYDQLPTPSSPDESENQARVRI
Description: in vitro enzyme assay to detect the production of urea directly proportional to the activity of Arginase II. Note: in the data most compounds retested in dose-response had high values. The note with it: 33.3 µM. The class given is functional.

For assay [7], the target named is T3, Proteasome subunit beta (Trypanosoma cruzi) (UniProt O96673).
T3 sequence (whole entry): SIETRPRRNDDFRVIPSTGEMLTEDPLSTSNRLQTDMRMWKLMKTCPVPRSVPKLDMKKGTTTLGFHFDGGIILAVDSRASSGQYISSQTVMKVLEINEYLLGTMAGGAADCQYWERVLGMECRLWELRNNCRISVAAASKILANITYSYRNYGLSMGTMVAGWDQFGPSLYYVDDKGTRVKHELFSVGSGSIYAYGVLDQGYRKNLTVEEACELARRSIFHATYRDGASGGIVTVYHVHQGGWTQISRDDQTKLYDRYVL
The assay can be described thus: Trypanosoma cruzi proteasome chymotrypsin-like activity (TcProtChymo) assay. Note: in the data most compounds retested in dose-response had high values. The class given is functional. Particulars: 9.37 µM.

Assay [8] is filed under the species Homo sapiens. Description: To identify inhibition of the IFN signalling (Jak-Stat) pathway via expression of an eGFP reporter gene under the control of an IFN-stimulated response element (ISRE) containing MxA promoter. Type of assay: functional. Particulars: 30 µM.
Assay [9] has as its target T4, Tyrosyl-tRNA synthetase, putative (Trypanosoma cruzi (strain CL Brener)) (UniProt Q4DSP6).
T4 sequence (whole entry): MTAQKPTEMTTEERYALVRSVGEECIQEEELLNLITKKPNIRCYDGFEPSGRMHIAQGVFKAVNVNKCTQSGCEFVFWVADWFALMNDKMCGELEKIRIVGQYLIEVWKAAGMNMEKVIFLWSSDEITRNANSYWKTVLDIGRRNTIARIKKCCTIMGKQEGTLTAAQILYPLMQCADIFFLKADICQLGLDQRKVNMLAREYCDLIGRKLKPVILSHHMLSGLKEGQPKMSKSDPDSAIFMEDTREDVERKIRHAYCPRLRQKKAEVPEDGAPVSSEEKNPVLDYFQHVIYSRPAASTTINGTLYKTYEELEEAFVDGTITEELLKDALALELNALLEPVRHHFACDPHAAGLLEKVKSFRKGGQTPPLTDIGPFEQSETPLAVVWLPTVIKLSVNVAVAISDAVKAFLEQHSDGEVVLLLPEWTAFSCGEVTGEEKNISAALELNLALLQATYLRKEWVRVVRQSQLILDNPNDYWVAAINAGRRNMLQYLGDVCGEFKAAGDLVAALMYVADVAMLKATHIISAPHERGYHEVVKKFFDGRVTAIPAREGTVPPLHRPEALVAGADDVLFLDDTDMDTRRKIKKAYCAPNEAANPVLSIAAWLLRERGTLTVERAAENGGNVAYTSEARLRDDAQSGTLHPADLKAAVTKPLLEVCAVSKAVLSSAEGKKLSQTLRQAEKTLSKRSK
Description: Trypanosoma cruzi tyrosyl tRNA synthetase (TcYRS) _High Tyrosine SOP. Note: in the data most compounds retested in dose-response had high values. Particulars: 30 µM. Type of assay: functional.

For assay [10], the target named is T4, Tyrosyl-tRNA synthetase, putative (Trypanosoma cruzi (strain CL Brener)). Description: Trypanosoma cruzi tyrosyl tRNA synthetase (TcYRS) SOP. Type of assay: functional. The note with it: 30 µM.
For assay [11], the target named is Chromo domain-containing protein 1 (Saccharomyces cerevisiae (strain ATCC 204508 / S288c) (Baker's yeast)) (UniProt P32657). Description: ScCHD-1 Enzyme Inhibition Assay. Note: in the data most compounds retested in dose-response had high values. The note with it: 30 µM. The class given is functional.
Sequence of Chromo domain-containing protein 1 (Saccharomyces cerevisiae (strain ATCC 204508 / S288c) (Baker's yeast)) (P32657 whole entry, the tested form may be a part): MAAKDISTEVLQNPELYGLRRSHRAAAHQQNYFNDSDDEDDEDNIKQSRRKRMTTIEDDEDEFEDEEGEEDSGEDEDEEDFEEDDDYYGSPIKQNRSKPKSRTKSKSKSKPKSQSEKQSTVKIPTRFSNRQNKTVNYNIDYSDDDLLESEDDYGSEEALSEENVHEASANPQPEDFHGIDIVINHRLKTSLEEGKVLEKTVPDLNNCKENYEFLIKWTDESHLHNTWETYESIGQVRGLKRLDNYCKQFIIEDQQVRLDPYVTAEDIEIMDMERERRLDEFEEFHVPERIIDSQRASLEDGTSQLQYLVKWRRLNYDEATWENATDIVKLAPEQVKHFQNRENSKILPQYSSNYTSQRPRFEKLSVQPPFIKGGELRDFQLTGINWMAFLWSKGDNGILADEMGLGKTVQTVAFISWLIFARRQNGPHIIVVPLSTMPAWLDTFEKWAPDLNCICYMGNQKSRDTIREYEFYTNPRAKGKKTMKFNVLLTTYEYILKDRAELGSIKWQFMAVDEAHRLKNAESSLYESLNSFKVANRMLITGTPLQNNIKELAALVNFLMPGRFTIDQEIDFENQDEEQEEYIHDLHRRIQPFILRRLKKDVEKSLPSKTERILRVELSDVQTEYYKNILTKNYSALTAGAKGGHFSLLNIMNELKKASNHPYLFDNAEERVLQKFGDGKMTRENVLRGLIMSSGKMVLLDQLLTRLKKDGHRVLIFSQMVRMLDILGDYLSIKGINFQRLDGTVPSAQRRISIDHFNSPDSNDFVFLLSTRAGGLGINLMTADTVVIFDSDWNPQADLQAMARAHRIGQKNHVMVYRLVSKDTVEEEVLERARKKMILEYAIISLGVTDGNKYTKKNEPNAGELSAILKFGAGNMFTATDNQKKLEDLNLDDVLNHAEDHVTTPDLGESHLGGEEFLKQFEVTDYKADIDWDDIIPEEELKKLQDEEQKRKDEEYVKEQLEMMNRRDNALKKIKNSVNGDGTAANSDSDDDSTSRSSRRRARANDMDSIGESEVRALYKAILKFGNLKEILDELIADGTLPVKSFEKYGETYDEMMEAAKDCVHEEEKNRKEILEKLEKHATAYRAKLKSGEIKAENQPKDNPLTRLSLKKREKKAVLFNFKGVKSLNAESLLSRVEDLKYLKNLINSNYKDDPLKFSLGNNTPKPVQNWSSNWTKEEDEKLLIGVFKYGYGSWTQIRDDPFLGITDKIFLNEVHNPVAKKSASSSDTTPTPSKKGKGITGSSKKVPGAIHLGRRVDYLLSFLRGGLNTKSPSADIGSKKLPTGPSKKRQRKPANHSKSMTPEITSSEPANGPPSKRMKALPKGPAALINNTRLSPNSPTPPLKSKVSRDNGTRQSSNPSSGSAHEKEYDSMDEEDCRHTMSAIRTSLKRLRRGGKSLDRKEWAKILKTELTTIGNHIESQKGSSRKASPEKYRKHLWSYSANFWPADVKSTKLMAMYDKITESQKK
The subject of assay [12] is N/A. Description: Trypanosoma cruzi proteasome luciferase counter-screen. Type of assay: functional. The note with it: 9.37 µM. A general note: A counterscreen serves to expose hits that act by an unwanted route or on another target.

In the case of `O=C(NC(CO)CO)c1coc(COc2cccc(F)c2)n1`, the Percent Effect in assay [1] is -2.81%; in assay [2], 18.9%; in assay [3], 1.42%; in assay [4] it was 15.9%; in assay [5] it was 2.44%; in [6], 10.2%. Also, the Percent Effect in assay [7] was 9.19%; in assay [8], -0.407%; in assay [9] it was 7.53%; in [10] it was 21%; in assay [11], -4.2%.
Take `Cc1nc(CN(C)C2CCN(CC3CCCCC3)C2)no1` (configuration not stated): the Percent Effect in [1] is -3.09%; in assay [2] it was 18.9%; in [3], -8.63%; in assay [4], 1.46%; in assay [5] it was 4.55%; in assay [6], -7.95%. In addition, the Percent Effect was 8.8% in [7]; 10.1% in [8]; 5.94% in assay [9]; 23.2% in assay [10]; -8.81% in assay [11].
As to `CSCCCNC(=O)Nc1cccc(-c2nccn2C)c1`, the Percent Effect in [1] is -3.41%; in [2], 6.94%; in [3] it was -0.0628%; in [4], 2.76%; in assay [5], -0.0972%; in [6] it was 1.32%. Also, the Percent Effect was 16.8% in assay [7]; 10.7% in assay [8]; 1.05% in [9]; 2.56% in assay [10]; -2.41% in assay [11].
Turning to `CNC(=O)[C@@]12CCC3(CCN(C(C)=O)CC3)[C@@H]1CN(S(C)(=O)=O)C2`, the Percent Effect in assay [1] was -4.16%; in assay [2], 8.11%; in assay [3], -2.4%; in assay [4], -2.81%; in [5] it was -4.01%; in assay [6], 4.22%. Further, the Percent Effect in [7] was -0.0858%; in assay [8] it was 1.1%; in assay [9], 5.38%; in assay [10], 6.17%; in [11] it was -3.18%.
`O=C1NC(c2ccccc2)=N[C@@]12CC[C@@H]1CN(Cc3ccco3)C[C@@H]12`: the Percent Effect in assay [1] is -0.246%; in assay [2], 5.33%; in assay [3] it was 1.87%; in assay [4] it was -5.18%; in assay [5] it was 2.32%; in [6], -47.5%. Also, the Percent Effect is -0.513% in [7]; 4.89% in assay [8]; 2.08% in [9]; -5% in assay [10]; -2.32% in assay [11].
For the compound `COc1ccc(S(=O)(=O)NCc2cccnc2N(C)C)cc1F`, the Percent Effect is -1.87% in [1]; 20.2% in assay [2]; -8.9% in assay [3]; -2.51% in [4]; 2.74% in assay [5]; 6.08% in [6]. Also, the Percent Effect in [7] was 4.18%; in assay [8] it was 21.9%; in [9], 8.37%; in assay [10], 24.1%; in [11], -5.49%.
Turning to `COc1ccc(OC)c(CNCCc2cc(F)cc3c2OCOC3)c1`, the Percent Effect in [1] was -5.17%; in assay [2] it was -6.94%; in assay [3], -9.7%; in assay [4], 2.47%; in assay [5], 4.57%; in assay [6], -3.09%. Moreover, the Percent Effect in [7] was 7.19%; in assay [8] it was 4.72%; in assay [9] it was 2.1%; in assay [10], 2.56%; in [11] it was -2.06%.
With `COCCc1noc(CNC2CCCN(c3cccnn3)C2)n1` (configuration not stated), the Percent Effect in assay [1] was -5.96%; in [2], -5.2%; in assay [3], -0.848%; in assay [4], -4.06%; in [5], -3.25%; in assay [6], 11%. In addition, the Percent Effect is 19.3% in assay [7]; 3.62% in [8]; 0% in assay [9]; -3.7% in assay [10]; 0.853% in assay [11].
Turning to `CNS(=O)(=O)Cc1ccc(CNc2cncc(-n3cccn3)n2)cc1`, the Percent Effect in [1] is -1.63%; in [2] it was 18.2%; in assay [3] it was 3.34%; in assay [4], 6.42%; in [5] it was 5.24%; in [6], 0%. Further, the Percent Effect in assay [12] is 16.1% and 14.8%; in assay [8], 18.8%; in assay [9] it was 7.77%; in [10] it was 24.4%; in assay [11] it was -12.2%.
Regarding `CC(C)N(C)Cc1nnc2n1CCCN(C(=O)c1ccco1)C2`, the Percent Effect is -1.99% in assay [1]; 10.4% in [2]; 3.35% in assay [3]; 2.67% in assay [4]; 1.08% in [5]; 13.6% in assay [6]. Also, the Percent Effect in assay [7] was 14.3%; in assay [8] it was 24.5%; in assay [9], 7.41%; in assay [10] it was 14.1%; in assay [11], -7.03%.
In the case of `CN(Cc1cc[nH]n1)C(=O)c1cccc(CCC(C)(C)O)c1`, the Percent Effect in assay [1] was -4.29%; in assay [2], -2.67%; in [3], 0.5%; in assay [4] it was 1.39%; in assay [5], -5.16%; in assay [6] it was -0.521%. Also, the Percent Effect was 6.9% and 8.45% in assay [12]; -13.1% in assay [8]; 0.546% in [9]; 3.7% in [10]; -5.03% in assay [11].
`O=C(c1cccnc1-n1cncn1)N1CCN(CC2CC2)CC1`: the Percent Effect in [1] was -2.35%; in [2] it was 16.2%; in assay [3], -2.56%; in assay [4], 20.3%; in assay [5], 5.79%; in [6], 1.91%. Moreover, the Percent Effect is 11.9% in assay [7]; 1.6% in assay [8]; 3.7% in [9]; 9.76% in [10]; -2.97% in assay [11].
